# Data taken from PubChem BioAssay (NCATS).
# Results filed as inconclusive are left out. Calls of active or inactive are those of the source. Calls come from the whole dose curve; as a rule, active = well fitted curve in the direction sought with a large enough effect; inconclusive = small, poorly fitted or top-dose-only effect, or another doubt; inactive = no such curve, though single readings can be large; an effect the other way counts as inactive or inconclusive.
# Target: Rap guanine nucleotide exchange factor 4 (Homo sapiens) (UniProt Q8WZA2)
# Sequence (Q8WZA2 whole entry, looked up): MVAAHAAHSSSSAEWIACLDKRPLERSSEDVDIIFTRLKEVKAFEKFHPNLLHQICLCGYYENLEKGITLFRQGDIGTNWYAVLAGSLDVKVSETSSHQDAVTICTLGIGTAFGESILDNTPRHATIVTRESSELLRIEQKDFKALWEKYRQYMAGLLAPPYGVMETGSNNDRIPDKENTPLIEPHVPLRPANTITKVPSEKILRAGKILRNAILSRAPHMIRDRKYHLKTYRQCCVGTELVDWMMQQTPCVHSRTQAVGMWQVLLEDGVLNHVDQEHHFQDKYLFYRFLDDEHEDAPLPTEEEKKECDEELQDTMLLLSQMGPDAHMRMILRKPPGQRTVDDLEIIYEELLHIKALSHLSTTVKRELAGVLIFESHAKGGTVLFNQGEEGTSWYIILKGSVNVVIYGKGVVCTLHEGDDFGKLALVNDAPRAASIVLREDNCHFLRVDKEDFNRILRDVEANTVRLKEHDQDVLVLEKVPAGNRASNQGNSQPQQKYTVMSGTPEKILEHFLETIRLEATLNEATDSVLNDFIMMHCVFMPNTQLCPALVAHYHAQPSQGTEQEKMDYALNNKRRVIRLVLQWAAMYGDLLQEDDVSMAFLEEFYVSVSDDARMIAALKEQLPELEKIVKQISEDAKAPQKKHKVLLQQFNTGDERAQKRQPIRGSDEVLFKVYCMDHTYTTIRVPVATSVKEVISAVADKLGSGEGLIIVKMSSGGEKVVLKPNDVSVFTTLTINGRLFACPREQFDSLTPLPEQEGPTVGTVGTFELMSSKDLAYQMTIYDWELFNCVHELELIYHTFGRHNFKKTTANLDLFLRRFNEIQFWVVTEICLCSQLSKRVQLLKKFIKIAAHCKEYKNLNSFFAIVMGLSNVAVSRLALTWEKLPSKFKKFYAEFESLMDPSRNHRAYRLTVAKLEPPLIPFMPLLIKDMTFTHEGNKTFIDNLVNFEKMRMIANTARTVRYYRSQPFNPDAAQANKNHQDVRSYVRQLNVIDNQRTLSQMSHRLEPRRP
# Assay: Confirmatory qHTS for agonist of cAMP-regulated guanine nucleotide exchange factor 4 (EPAC2) (AID 1645884);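 note: nucleotide exchange releases bodipy-GDP from Rap1 and this lowers its fluorescence; nearly all actives have a fitted effect of over 65% in size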
# Conditions: EPAC2 GEF activity, Rap1B-BODIPY-GDP fluorescence; series mostly up to 154 µM; activation: at the top concentration
# % is set by controls: 0 for no effect and ±100 for the full control effect.
row,Structure (SMILES),activation
1,CC1Cc2cc(C(=O)O)ccc2O1 (stereo not given),0.894% (inactive)
2,CC(C)OC(=O)c1c(-c2ccccc2)c(-c2ccccc2)nn(C)c1=O,"-8.42% [at 83.8 µM, percent relative to cAMP agonist control] (inactive)"
3,COc1ccccc1OCC(=O)Nc1cc(C(F)(F)F)ccc1-n1cncn1,"2.73% [at 17.1 µM, percent relative to cAMP agonist control] (inactive)"
4,COc1nc(C)cc(C)c1S(=O)(=O)c1ccccc1C,-6.13% (inactive)
5,O=c1c2ccccc2nc(/C=C/c2cccnc2)n1CCc1ccccc1,3.74% (inactive)
6,CC(Oc1ccccc1)C(=O)Nc1nnc(S(=O)(=O)N2CCCCC2)s1 (stereo not given),2.08% (inactive)
7,COc1cc(OC)nc(Oc2cccc(Cl)c2C)n1,5.45% (inactive)
8,CCN(CC)c1nc(SCC(=O)O)nc(N(CC)CC)n1,-7.26% (inactive)
9,C=CCOc1ccc(/C=C2\SC(=S)N(NS(=O)(=O)c3ccc(C)cc3)C2=O)cc1,-24.8% (inactive)
10,O=C1S/C(=C\c2ccc(O)c([N+](=O)[O-])c2)C(=O)N1c1ccccc1Cl,-23.5% (inactive)
11,O=C(NCCCn1ccnc1)c1cc(-c2cccnc2)nc2ccc(Br)cc12,6.55% (inactive)
12,COC(=O)C1=C(C)N(Cc2ccco2)C(=O)/C1=C\c1ccc(N(C)C)cc1,-246% (inactive)
13,Cc1ccc(NC(=O)c2cccc(NC(=O)/C=C/c3ccco3)c2)cc1C,"6.06% [at 17.1 µM, percent relative to cAMP agonist control] (inactive)"
14,Cc1cc(Br)c2c(c1)C(O)(N1CCCCC1C)C(=O)N2 (stereo not given),"10.3% [at 17.1 µM, percent relative to cAMP agonist control] (inactive)"
15,CCCCNC(=O)Cn1nc(N2CCN(c3ccccc3OC)CC2)ccc1=O,"0.934% [at 83.8 µM, percent relative to cAMP agonist control] (inactive)"
16,CC(=O)c1c(C(C)=O)c(C)n(-c2nc(-c3ccccc3)c(C)s2)c1C,9.04% (inactive)
17,COc1ccccc1OCC(=O)Nc1cccc(S(=O)(=O)NC2=NCCCCC2)c1,0.0248% (inactive)
18,CN(C(=O)COC(=O)/C=C/c1ccc2c(c1)OCO2)c1c(N)n(Cc2ccccc2)c(=O)[nH]c1=O,-9.67% (inactive)
19,CCOc1ccc(/C=C/C(=O)c2cc(Br)ccc(=O)c2O)cc1,-8.92% (inactive)
20,Cc1ccc(Sc2ccc(S(=O)(=O)Nc3ccc(C(=O)O)cc3)cc2)cc1C,-22.8% (inactive)

# Target: Rap guanine nucleotide exchange factor 4 (Homo sapiens) (UniProt Q8WZA2)
# Assay: Confirmatory qHTS for antagonist of cAMP-regulated guanine nucleotide exchange factor 4 (EPAC2) (AID 1645885); note: nearly all actives have a fitted effect of over 25% in size; note: potency is the fitted concentration of half-maximal effect
# Conditions: EPAC2 Rap1B-BODIPY-GDP exchange fluorescence, biochemical; series mostly up to 12.7 µM; activity change, negative = inhibition: at the top concentration
Structure (SMILES),"activity change, negative = inhibition",outcome,Potency
O=C(O)c1cc(N/N=C/c2ccncc2)ccc1Cl,-3.19% (inactive),–,–
Cc1ccccc1OCCC(=O)OCC(=O)N1CCN(S(=O)(=O)c2ccc(Cl)cc2)CC1,-7.96% (inactive),–,–
COCCNC(=O)CS(=O)Cc1nc(-c2ccc(Cl)cc2)oc1C (stereo not given),-7.69% (inactive),–,–
O=c1oc2ccccc2nc1/C=C(O)/C=C\c1ccccc1,-6.23% (inactive),–,–
Nc1[nH]c(C(=O)c2ccccc2)c(-c2ccccc2C(F)(F)F)c1C(=O)NCCc1cccs1,-3.57% [at 114 µM] (inactive),–,–
CCCOc1c(OC)cccc1C1CC(=O)Nc2cc(OC)c(OC)c(OC)c21 (stereo not given),–,inactive,–
CCOc1nc(C)cc(C)c1S(=O)(=O)c1ccc(Cl)cc1,-31.7% (inactive),–,–
COc1ccc2nc(N3CCN(C(=O)C4CC4)CC3)sc2c1,–,inactive [at 12.7 µM],–
COc1cc(-c2c(CCO)sc3ccccc23)cc(OC)c1OC,-12% (inactive),–,–
c1ccc(OCCCn2ccnc2)cc1,1.74% [at 114 µM] (inactive),–,–
CC(=O)Oc1c(Sc2ccccc2[N+](=O)[O-])c(C)nn1C(C)(C)C,90.6% [at 114 µM] (inactive),–,–
C[C@@H](c1ccccc1)N1Cc2ccccc2Oc2cc(Br)ccc2S1(=O)=O,–,–,2690 nM (active)
O=C(N[C@@H](Cc1c[nH]c2ccccc12)C(=O)O)OCC1c2ccccc2-c2ccccc21,12.7% (inactive),–,–
O=C(CN1C(=O)N/C(=C\c2ccccc2OCc2ccc(C(=O)O)cc2)C1=O)Nc1ccccc1F,0.909% (inactive),–,–
CN1C(=O)/C(=C\c2ccc(N(C)C)cc2)OC1=S,-7.14% [at 114 µM] (inactive),–,–
CC1CCCCC1NC(=O)COC(=O)c1c2c(nc3ccccc13)/C(=C/c1ccco1)CC2 (stereo not given),-15.1% [at 114 µM] (inactive),–,–
CCCc1[nH]nc2c1C(c1cccnc1)C(C#N)=C(N)O2 (stereo not given),-6.56% (inactive),–,–
C=CCn1c(CSCc2ccc(Cl)cc2Cl)nnc1SCC(=O)Nc1ccc(C(=O)O)cc1,-12% (inactive),–,–
CC(Sc1ccc(Cl)cc1)C(=O)NNC(=O)c1csc(N2CCOCC2)n1 (stereo not given),-14.6% (inactive),–,–
COc1cc2c(cc1OC)C(c1ccccc1Cl)N(C)CC2 (stereo not given),-20.6% (inactive),–,–
CC1Cc2cc(C(=O)O)ccc2O1 (stereo not given),-3.19% [at 114 µM] (inactive),–,–
CC(C)OC(=O)c1c(-c2ccccc2)c(-c2ccccc2)nn(C)c1=O,-13.8% (inactive),–,–
COc1ccccc1OCC(=O)Nc1cc(C(F)(F)F)ccc1-n1cncn1,5.13% (inactive),–,–
COc1nc(C)cc(C)c1S(=O)(=O)c1ccccc1C,–,inactive,–
O=c1c2ccccc2nc(/C=C/c2cccnc2)n1CCc1ccccc1,-13.2% [at 114 µM] (inactive),–,–
